Assay outcomes: PubChem BioAssay, National Center for Advancing Translational Sciences (NCATS)
Marburg entry inh = inhibitors of Marburg virus binding or cell entry. Potency, µM (series often up to 37.8 µM), most hits filed as inhibitors. Marburg virus pseudotyped entry inhibition, cell reporter. AID 540276. 300,000 tested, 1.8% active; calls by dose curve; tested in HEK293 cells
VACV Venus inh = inhibitors of vaccinia virus (Venus reporter); Vaccinia virus Venus reporter expression, fluorescence; Potency, µM (doses to about 36.5 µM), most hits filed as inhibitors; 330,000 tested, 0.46% active; calls by dose curve; tested in A549 cells; note: nearly all actives have a fitted effect of over 30% in size
Vaccinia mCherry = vaccinia inhibition (mCherry reporter); Vaccinia virus mCherry reporter infection, fluorescence; Potency, µM (highest dose often 36.5 µM), usual class: inhibitors; 310,000 tested, 0.63% active; AID 720579; calls by dose curve; tested in A549 cells; note: nearly all actives have a fitted effect of over 35% in size
LASV entry inh = blocks Lassa virus binding to or entry into cells. Potency, µM (doses to about 37.9 µM), most hits filed as inhibitors. AID 540256. Lassa virus pseudotype entry inhibition, cell reporter. 300,000 tested, 1.2% active; calls by dose curve; tested in HEK293 cells; note: nearly all actives have a fitted effect of over 50% in size
HCV inhibitor = inhibitors of hepatitis C virus infection; Potency, µM (titrated, usually from 41.8 µM), hits mostly inhibitors; 340,000 tested, 3.4% active; Huh7.5.1 HCVcc-Cre infection, luciferase reporter, 44 h; AID 651820; active = well fitted inhibition curve with a large enough effect; inconclusive = small, poorly fitted or top-dose-only effect, or another doubt; inactive = no such curve, though single readings can be large or run the other way
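A cell-based infection assay in which seeded cells (1,000 per well) receive test compound after 4 h, are inoculated with HCVcc-Cre at approximately 0.5 moi, and are incubated 44 h before luminescence detection.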
Of the large screens only hits and unclear results are named; the others gave an inactive call. The list is not random: actives were taken first. Their share in the collection is about 4.6%.

Cc1cnc(CNc2nc(-c3ccc(N(C)C)cc3)nc3ccccc23)cn1	VACV Venus inh inconclusive, Vaccinia mCherry 11.2µM (no result: Marburg entry inh, LASV entry inh, HCV inhibitor)
Cc1ccccc1CN1C(=O)/C(=C\c2ccc(C(=O)NCCN3CCOCC3)cc2)Sc2ccccc21	Marburg entry inh inconclusive, Vaccinia mCherry inconclusive, LASV entry inh inconclusive, HCV inhibitor inconclusive
CCc1nn(CC(=O)N2CCN(c3cccc(C)c3C)CC2)c(=O)c2cc3occc3n12	none (no result: HCV inhibitor)
CN(C)CCO[C@@H](c1ccc(Cl)cc1)c1ccccn1	none (no result: Marburg entry inh, VACV Venus inh, Vaccinia mCherry, LASV entry inh)
N=C(N)SCc1ccccc1Cl	Marburg entry inh 8.2µM
CNC(=S)N/N=C/c1cn(CCOc2cccc(OC)c2)c2ccccc12	Marburg entry inh inconclusive, VACV Venus inh inconclusive, Vaccinia mCherry 4µM, LASV entry inh inconclusive, HCV inhibitor 10µM
CC(C)c1ccc(CNc2cc(N3CCCC3)ccc2[N+](=O)[O-])cc1	Marburg entry inh inconclusive, HCV inhibitor inconclusive
COC(=O)c1[nH]c2cc(OC)ccc2c1NC(=O)CCN1CCSCC1	none
Cc1oc(-c2ccc(Cl)cc2)nc1CS(=O)CC(=O)NCCCN1CCOCC1 (stereo not drawn)	none (no result: Marburg entry inh, VACV Venus inh, Vaccinia mCherry, LASV entry inh)
Cc1cc(C(=O)N2CCCC(C(=O)c3cccc4ccccc34)C2)nc(C)n1 (stereo not drawn)	none (no result: Marburg entry inh, VACV Venus inh, Vaccinia mCherry, LASV entry inh)
Cc1ccc(C(C)C)c(OCC(=O)Nc2ccccc2N2CCN(C)CC2)c1	Marburg entry inh inconclusive, VACV Venus inh inconclusive, LASV entry inh 10µM, HCV inhibitor inconclusive (no result: Vaccinia mCherry)
Cc1cc(C(=O)N/N=C/c2ccncc2)c(C)o1	none
COc1ccc(NC(=O)CSc2nnc(-c3ccc(OC)cc3)s2)cc1	none (no result: Marburg entry inh, HCV inhibitor)
Cn1cc([C@@H]2C[C@H]3CN(Cc4cccc(Cl)c4)C(=O)[C@]34CCCN24)c(-c2ccccc2)n1	Marburg entry inh inconclusive, Vaccinia mCherry inconclusive, LASV entry inh inconclusive, HCV inhibitor 10µM
O=S(=O)(c1ccc(Oc2ccc(Br)cc2F)nc1)N1CCCCC1	Marburg entry inh inconclusive, HCV inhibitor 25µM (no result: VACV Venus inh, Vaccinia mCherry)
CC(=O)NS(=O)(=O)c1ccc(NC(=O)C(Sc2ccccc2)c2ccccc2)cc1 (stereo not drawn)	none (no result: Vaccinia mCherry)
O=C(COc1ccc(Br)cc1CO)Nc1ccccc1	HCV inhibitor 15.8µM (no result: VACV Venus inh, Vaccinia mCherry)
CCc1cccc(-n2nnc(-c3nsc(NC(=O)c4cccc(OC)c4)n3)c2C)c1	none (no result: Marburg entry inh, HCV inhibitor)
COc1ccc(-n2c(C)cc(C(=O)COC(=O)Cn3cnc4ccccc43)c2C)cc1	Vaccinia mCherry inconclusive
CC(=O)Nc1ccc(-c2csc(NC(=O)CC(NC(C)=O)c3ccccc3)n2)cc1 (stereo not drawn)	none
CC1=C(c2ccc(C)c(C)c2)S(=O)(=O)N=C1N1CCC(C(=O)NCCc2ccc(Cl)cc2)CC1	Marburg entry inh 3.98µM (no result: LASV entry inh, HCV inhibitor)
CCOC(=O)N/N=C/c1cn(CCCOc2ccccc2)c2ccccc12	Marburg entry inh inconclusive, LASV entry inh inconclusive, HCV inhibitor inconclusive
C/C(=N\NC(=O)c1ccc(O)cc1)c1ccc2c(c1)Nc1ccccc1S2	Marburg entry inh inconclusive, VACV Venus inh inconclusive, HCV inhibitor 10µM
C=CCOC(=O)C1=C(C)N(CC)C(=O)NC1c1ccccc1 (stereo not drawn)	none (no result: VACV Venus inh, Vaccinia mCherry, LASV entry inh, HCV inhibitor)
Cc1cc(CN(C)Cc2ccc(OCC(O)CN(C)Cc3ccccc3)cc2)on1 (stereo not drawn)	Marburg entry inh inconclusive
COc1ccc2c(c1)[C@H]1[C@H](CO2)[C@H](c2ccccc2)[C@]2(C)C(=O)Nc3ccc(C)cc3C(=O)N12	VACV Venus inh inconclusive, HCV inhibitor 11.2µM (no result: Marburg entry inh, LASV entry inh)
CCCOc1ccc(-c2nnc(-c3cccs3)o2)cc1	LASV entry inh 2µM (no result: Vaccinia mCherry)
CCN1CCN(c2ccc(S(=O)(=O)N3CCCCC3)cc2NC(=O)/C=C/c2ccc(OC(F)F)cc2)CC1	Marburg entry inh inconclusive, VACV Venus inh inconclusive, Vaccinia mCherry inconclusive, LASV entry inh 6.31µM, HCV inhibitor inconclusive
COc1ccccc1N1CCN(C(=O)Cn2ncc3c2-c2cc(C)ccc2OC3)CC1	none (no result: LASV entry inh, HCV inhibitor)
COCCN(C(=O)COC(=O)/C=C/c1ccc(C(F)(F)F)cc1)c1c(N)n(Cc2ccccc2)c(=O)[nH]c1=O	VACV Venus inh inconclusive, Vaccinia mCherry 13µM, LASV entry inh inconclusive
O=C1N(Cc2cccc(Cl)c2)C[C@@H]2C[C@@H](c3cccn3-c3cccnc3)N3CCC[C@@]123	Marburg entry inh 13µM, LASV entry inh inconclusive, HCV inhibitor 10µM
CC(NC(=O)c1cccnc1)c1nnc2n1CCN(Cc1ccc(F)cc1F)CC2 (stereo not drawn)	none (no result: Marburg entry inh, LASV entry inh, HCV inhibitor)
Cc1cc2nc(-c3ccc(SCc4ccc(C(=O)O)cc4)nc3)[nH]c2cc1C	Marburg entry inh 5.6µM, LASV entry inh inconclusive, HCV inhibitor inconclusive
CC(=O)Oc1ccc(C23c4ccccc4C2(OC(C)=O)c2cc(OC(C)=O)ccc23)cc1 (stereo not drawn)	Marburg entry inh inconclusive, LASV entry inh inconclusive, HCV inhibitor 11µM
COc1cccc(-c2nn(C)c3sc(C(=O)NCc4ccc5c(c4)OCO5)cc23)c1	VACV Venus inh inconclusive, Vaccinia mCherry inconclusive, HCV inhibitor 14.1µM (no result: LASV entry inh)
